# Measured values as given in PubChem BioAssay AID540256 (National Center for Advancing Translational Sciences (NCATS), 2011).
# Among all 300,000 compounds or so, about 3,700 (1.2%) were called active. About 20% were inconclusive and are not listed. The sample holds actives, similar compounds and a random draw of the others, so the mix is not that of the screen. Calls follow the shape of the full dose curve; tested in HEK293 cells.
# Test: qHTS for Inhibitors of binding or entry into cells for Lassa Virus; also: nearly all actives have a fitted effect of over 50% in size
# Conditions: Lassa virus pseudotype entry inhibition, cell reporter; series mostly up to 37.9 µM; activity change, negative = inhibition: at the top concentration
# % is scaled to controls: 0 for no effect and ±100 for the full control effect; potency is read from the fitted curve at half-maximal effect.
Compound,"activity change, negative = inhibition",Potency
Cc1ccc(OCC(=O)N/N=C\c2ccco2)c(C)c1,1.48% (inactive),–
COc1ccc(-c2csc3ncnc(N4CCN(S(=O)(=O)c5ccccc5C#N)CC4)c23)cc1,-7.67% (inactive),–
Cn1cc(C2OC(=O)c3ccccc32)c2ccccc21 (stereo not drawn),-3.46% [at 46.1 µM] (inactive),–
CCCCN1C(=O)c2[nH]nc(-c3ccccc3O)c2C1c1cccc(OCc2ccccc2)c1 (stereo not drawn),–,1.58 µM (active)
Cc1nc2cc3c(cc2s1)OCO3,3.6% (inactive),–
S=C(Nc1ccccc1)Nc1ccc2ccccc2c1,14.6% [at 46.1 µM] (inactive),–
O=C(Cc1ccccc1)Nc1cccc(NC(=O)c2ccccc2)c1,-29.8% (inactive),–
O=c1[nH]c(N2CCN(Cc3ccc4c(c3)OCO4)CC2)nc2c1CCCC2,-1.39% [at 46.1 µM] (inactive),–
O=[N+]([O-])c1ccc(N=NNc2ccc([N+](=O)[O-])cc2)cc1,-8.18% [at 46.1 µM] (inactive),–
O=C(CN1C(=O)c2ccccc2S1(=O)=O)N1CCc2ccccc21,–,0.259 µM (active)
CC(=O)c1cc(C#N)c(N2CCCCC2)nc1C,0.572% (inactive),–
O=[N+]([O-])c1cc(Br)c(O)c(/C=N/Nc2nc3ccccc3s2)c1,12.3% [at 46.1 µM] (inactive),–
O=C1/C(=C\c2ccc(O)cc2)CCC1CNc1ccc(Cl)cc1 (stereo not drawn),-15% (inactive),–
CS(=O)(=O)N(CC(=O)N1CCc2ccccc2C1)c1ccc(Br)cc1,-2.02% (inactive),–
CCOc1ccc(/C=N\NC(=O)c2c(C)nc3cc(C)ccn23)cc1,-24.3% (inactive),–
CC(CCc1ccccc1)NC(=O)COC(=O)c1ccc(F)cc1 (stereo not drawn),2.34% [at 46.1 µM] (inactive),–
Cc1ccc(CSCC(=O)N(C)CC(=O)Nc2ccc(C)cc2)cc1,-9.1% (inactive),–
C/C(=N\NC(=O)COc1ccc(C)cc1[N+](=O)[O-])c1ccc2c(c1)OCCO2,-0.74% (inactive),–
Cc1ccccc1-c1nc2scc(CCNC(=O)C(=O)Nc3ccc(F)cc3F)n2n1,-11.2% [at 46.1 µM] (inactive),–
CCC(=O)Nc1ccc2nc(SCC(=O)N3CCc4ccccc43)sc2c1,8.37% [at 46.1 µM] (inactive),–
c1c2c(cc3sc(N4CCCCC4)nc13)OCCO2,–,1.58 µM (active)
O=C(COC(=O)c1ccc(O)cc1O)NC(=O)c1ccccc1,-1.32% (inactive),–

Compound,"activity change, negative = inhibition",Potency
O=C(NCCSCc1ccccc1)c1ccc(Cl)c(S(=O)(=O)N2CCOCC2)c1,2.76% (inactive),–
CCOC(=O)c1c(NC(=O)C2(C)Cc3ccccc3C(=O)O2)sc2c1CCCC2 (stereo not drawn),-9.46% (inactive),–
CCOc1cc(C(C(=O)NCC2CCCO2)N(C(=O)Cn2nnc3ccccc32)c2cccc(OC)c2)ccc1O (stereo not drawn),11.2% (inactive),–
CCOc1ccc(-n2c(SCC(=O)Nc3cc(C(=O)O)ccc3Cl)nc3ccccc3c2=O)cc1,7.66% (inactive),–
CCCCN1CC(COc2ccccc2)Oc2cccc(F)c2S1(=O)=O (stereo not drawn),19.5% [at 46.1 µM] (inactive),–
Cn1nnnc1SCC(=O)N1CCN(C(c2ccccc2)c2ccccc2)CC1,0.563% (inactive),–
O=c1c2c(nc3cc(-c4cccc(Cl)c4)[nH]n13)CCCC2,–,4.47 µM (active)
CCc1cccc(C)c1NC(=S)N(CCCN1CCN(C)CC1)Cc1cccs1,9.25% (inactive),–
COc1cccc(NC(=O)C/C(C)=N/NC(=O)C2CCCCC2)c1,2.41% (inactive),–
CCN(C(=O)COC(=O)c1ccccc1O)c1cccc2ccccc12,-16.7% (inactive),–
COc1cc(C(=S)N2CCOCC2)cc(OC)c1OC(=O)c1ccc([N+](=O)[O-])cc1[N+](=O)[O-],-14.6% (inactive),–
CC(C)c1ccc(NC(=O)c2ccc(Cn3nc(N4CCN(c5ccccc5)CC4)ccc3=O)o2)cc1,16.8% [at 46.1 µM] (inactive),–
CC(=O)Nc1ccc(C(=O)/C=C/c2ccc[nH]2)cc1,-3.48% (inactive),–
COc1ccccc1N(C)S(=O)(=O)c1ccc(Cl)c(C(=O)Nc2ccncc2)c1,-8.77% (inactive),–
O=C(NCCS(=O)(=O)N1CCN(c2ccc(F)cc2)CC1)c1ccc2c(c1)OCO2,-11.9% (inactive),–
Cc1ccc(NC(=O)c2ccc3[nH]c(C)cc(=O)c3c2)c(C)c1,11.7% [at 46.1 µM] (inactive),–
CN(C(=O)CSc1cccc[n+]1[O-])C1CCCCC1,11.1% (inactive),–
Cc1cccc(C(=O)N[C@H](C(=O)NCc2cccs2)C(C)C)c1,0.171% (inactive),–
O=C(Oc1cccc(N2C(=O)C3C4c5ccccc5C(c5ccccc54)C3C2=O)c1)c1ccco1 (stereo not drawn),–,8.91 µM (active)
COc1ccc(C(=O)NCC(c2ccco2)N2CCc3ccccc32)cc1OC (stereo not drawn),-25.8% (inactive),–
O=C(/C=C\NCC(=O)c1ccccc1)c1ccccc1,0.347% (inactive),–
N#C/C(=C\c1ccc(O)c(O)c1)C(=O)NCc1ccccc1,1.83% (inactive),–

Compound,"activity change, negative = inhibition",Potency
Cc1cc(C(=O)COc2ccccc2[N+](=O)[O-])c(C)n1-c1cccc(S(=O)(=O)N2CCOCC2)c1,–,6.31 µM (active)
Cc1ccc(SCC(=O)N2CCN(c3ccc(F)cc3)CC2)cc1,-2.07% [at 46.1 µM] (inactive),–
Cc1ccc(Nc2nnc(SCc3ccccc3)s2)cc1,4.02% (inactive),–
COC(=O)CN(C(=S)Nc1ccc(Cl)cc1)C1CC(=O)N(c2ccc(OC)cc2)C1=O (stereo not drawn),-18% (inactive),–
CCCCN(CC(=O)Nc1cccc(S(=O)(=O)N2CCCC2)c1)Cc1nc2ccccc2c(=O)[nH]1,-17.3% (inactive),–
Fc1ccc2[nH]c3c(N4CCN(Cc5ccc6c(c5)OCO6)CC4)ncnc3c2c1,–,15.8 µM (active)
COC(=O)c1ccc(NS(=O)(=O)c2cc3c4c(c2)C(C)C(=O)N4CCC3)cc1 (stereo not drawn),-10.9% (inactive),–
Cc1c(C(=O)Nc2cccc(S(=O)(=O)N3CCOCC3)c2)oc2ccccc12,-20.8% (inactive),–
O=C(CCCN1C(=O)/C(=C\c2ccccc2)SC1=S)Nc1ccccc1O,-22.6% [at 46.1 µM] (inactive),–
COc1cc(C(c2c(NC(=O)c3ccco3)sc(C)c2C)N2CCOCC2)cc(OC)c1OC (stereo not drawn),-2.37% (inactive),–
CC1CCC2CCCCC2N1C(=O)c1cc([N+](=O)[O-])cc([N+](=O)[O-])c1 (stereo not drawn),-2.98% (inactive),–
COc1ccc(CC(=O)Nc2nc(-c3ccc(F)c(F)c3)cs2)cc1OC,–,11.2 µM (active)
COc1c(Cl)cc(Cl)cc1C(=O)Nc1cccc2cccnc12,6.22% [at 46.1 µM] (inactive),–
CCOC(=O)c1c(-c2cccc(C)c2)csc1NC(=O)c1c(-c2ccccc2)noc1C,–,0.562 µM (active)
O=C(O)C(=Cc1ccccc1[N+](=O)[O-])c1ccccc1,-6.44% [at 46.1 µM] (inactive),–
Cc1cc(C)c2nc3nc(C)cc(C)c3c(N)c2c1,–,12.6 µM (active)
Cc1cccc(Cn2c(SCCO)nc3c2c(=O)n(C)c(=O)n3C)c1,-2.24% (inactive),–
COc1ccc(/C=C2\CCCC3C2=NN(C(=O)c2scnc2C)C3c2ccc(OC)cc2)cc1 (stereo not drawn),–,1.03 µM (active)
O=C(CCCCCCCC(=O)N1CCCCC1)N1CCCCC1,-5.69% (inactive),–
O=C(Cc1ccc([N+](=O)[O-])cc1)NCCc1ccc2c(c1)OCO2,-1.52% (inactive),–
C/C(=N\NC(=O)c1ccccc1F)c1ccccn1,–,7.08 µM (active)
O=C(CSc1cccc2cccnc12)N/N=C/c1cccnc1,-3.85% [at 46.1 µM] (inactive),–

Compound,"activity change, negative = inhibition",Potency
CN(CC(=O)Nc1cccc(F)c1)C(=O)C1CC(=O)N(CCc2ccccc2)C1 (stereo not drawn),13.9% (inactive),–
Cc1c(NC(=O)C(C)OC(=O)c2c3c(nc4ccccc24)CCC(C)C3)c(=O)n(-c2ccccc2)n1C (stereo not drawn),9.02% (inactive),–
Cc1ccc(-n2c(/C=C/c3cccc(C(F)(F)F)c3)nc3ccccc3c2=O)cc1,22.9% [at 46.1 µM] (inactive),–
Fc1ccccc1OCCCCn1cncn1,19.3% (inactive),–
COc1cccc(CC(=NO)c2cccc(OC)c2)c1,-0.0231% [at 46.1 µM] (inactive),–
COc1ccccc1C(=O)Nc1ccc(Nc2ccccc2)cc1,8.44% (inactive),–
O=C(COC(=O)c1ccc(Oc2ccccc2)cc1)Nc1nnc(-c2ccccc2)o1,11.2% (inactive),–
CCN1CCC2(CC1)N=C(c1ccc(F)cc1)C(=S)N2C(=O)c1ccc(C)cc1,–,8.91 µM (active)
O=C(CC1SC(=Nc2ccccc2F)N(CCN2CCOCC2)C1=O)Nc1ccc(F)cc1F (stereo not drawn),–,11.2 µM (active)
C/C(=N\NC(=S)Nc1ccc(C)cc1)c1cc2ccccc2o1,–,6.51 µM (active)
O=C(CCC(=O)c1cccs1)NCc1ccccc1,8.14% (inactive),–
COc1ccc(Cl)cc1NC(=O)NCC1CCN(Cc2ccccc2F)CC1,-5.4% [at 46.1 µM] (inactive),–
O=C1c2ccccc2C(=O)N1CCCCCCN1C(=O)c2ccccc2C1=O,0% [at 46.1 µM] (inactive),–
CCc1cccc(CC)c1NC(=S)NCc1ccc2[nH]c(C)cc2c1,–,18.4 µM (active)
CN(CC(=O)Nc1ccccc1C(F)(F)F)C(=O)Cc1ccccc1F,1.54% (inactive),–
CC(Sc1nncn1C)C(=O)NCCC1=CCCCC1 (stereo not drawn),16.2% [at 46.1 µM] (inactive),–
COc1ccccc1-c1c(C)nn2c(C)c(C(C)=O)cnc12,25.8% (inactive),–
O=C(Nc1ncccc1O)c1ccc(S(=O)(=O)N2CCCCCC2)cc1,10.4% (inactive),–
CN(C)CCCn1c(N)c(C#N)c2nc(C#N)c(C#N)nc21,–,15.8 µM (active)
N#CC1(Nc2ccc(-c3ccc(Cl)cc3)cc2)CCCC1,2.66% [at 46.1 µM] (inactive),–
Cc1nn(-c2ccccc2)c(C)c1C(=O)OCC(=O)NC(=O)NC1CCCCC1,-23% (inactive),–
CN(C)S(=O)(=O)c1cccc(NC(=O)Cc2ccsc2)c1,–,2.82 µM (active)

Compound,"activity change, negative = inhibition",Potency
O=C(O)C1C2C=CC(O2)C1C(=O)Nc1ccccn1 (stereo not drawn),10.9% [at 46.1 µM] (inactive),–
CC(=O)COc1ccc2c(-c3ccccc3)cc(=O)oc2c1,15.8% (inactive),–
O=C(CN(Cc1ccccc1)C(=O)CCC(=O)Nc1ccccn1)NCCc1ccccc1,-18.6% (inactive),–
CC/C(=C(/c1ccccc1)c1ccc(OCC[N+](C)(C)C)cc1)c1ccccc1,-15.8% (inactive),–
CN(C)S(=O)(=O)c1cccc(NC(=O)COC(=O)/C=C/c2cccs2)c1,-1.32% (inactive),–
COC(=O)c1ccc(CSc2ccccc2C)o1,18.4% (inactive),–
CC(C)(C)c1ccc(Oc2ccc(N)cc2)cc1,–,0.651 µM (active)
O=c1oc2ccccc2cc1-c1cn(-c2ccccc2)c(=S)[nH]1,–,0.891 µM (active)
Cc1cc2occ(CC(=O)NNC(=O)c3ccccc3F)c2cc1C,24% [at 46.1 µM] (inactive),–
COc1ccccc1OCc1nc2ccccc2s1,–,10 µM (active)
S=C(NCc1ccc(Cl)cc1)NC1CCCCC1,-10.7% (inactive),–
OC(COc1ccccc1)CN1CCN(c2cccc(Cl)c2)CC1 (stereo not drawn),14.8% (inactive),–
c1ccc(CCc2ccccn2)cc1,4.27% (inactive),–
Cc1onc(-c2ccccc2Cl)c1C(=O)OCc1nnc(-c2ccccc2)o1,0.569% (inactive),–
Cc1csc(=O)n1CC(=O)Nc1ccc(S(C)(=O)=O)cc1,-0.731% [at 46.1 µM] (inactive),–
O=C(Nc1ccccc1C(=O)Nc1ccncc1)c1ccc([N+](=O)[O-])cc1,12.2% (inactive),–
CCOC(=O)N1CCN(C(=O)c2ccccc2N(Cc2ccccc2)S(=O)(=O)c2ccc(OC)cc2)CC1,–,7.08 µM (active)
COc1cc(NC(=O)c2ccccc2NS(=O)(=O)c2ccc(Cl)s2)cc(OC)c1,–,11.2 µM (active)
CCn1cc(C(=O)NCc2ccccc2)c(=O)c2cc(S(=O)(=O)N3CCCCC3)ccc21,-3.22% [at 46.1 µM] (inactive),–
O=C(Cc1c(Cl)cccc1Cl)NC1CC1,16.2% [at 46.1 µM] (inactive),–
